High-throughput results deposited in PubChem by National Center for Advancing Translational Sciences (NCATS).
This is a sample that favours compounds with a hit; in the whole collection about 9.9% have one here.
SW480 rereplic – A quantitative high throughput screen for small molecules that induce DNA re-replication in SW480 colon adenocarcinoma cells; Potency, µM (series often up to 46.1 µM), without a hit: at the highest dose re-replication activation, actives largely listed as activators; SW480 DNA re-replication, Hoechst DNA content imaging, 48 h; AID 624297, 2012; hit rate 1.8% among 340,000; also: potency is read from the fitted curve at half-maximal effect; % of control where 0% means no effect; nearly all actives have a fitted effect of over 55% in size
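Cells (250 per well) received 23 nL compound or DMSO by pin tool and were kept 48 hr at 37 C, 5% CO2. Nuclei were then stained with Hoechst for 40 min and scanned for DNA content.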
IL1B secr inh – qHTS for Inhibitors of Inflammasome Signaling: IL-1-beta AlphaLISA Primary Screen. AID 743279, 2014. THP-1 LPS/ATP IL-1B secretion, AlphaLISA, 16 h; active compounds read low. hit rate 4.7% among 360,000. activity change, % at 57.5 µM; in the data active = activity change below about -50%; inconclusive = mostly about -30% to -49%; also: % is scaled to controls: 0 for no effect and ±100 for the full control effect
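THP-1 cells pretreated 1 hr with compounds (up to 57.5 uM final), then stimulated with LPS (250 ng/mL final) plus ATP (1.25 mM final); secreted IL-1B measured by AlphaLISA after 16 hr, decreased signal indicating inhibition.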
KB-3-1 tox – qHTS assay for MDR1-selective chemotherapeutics: Primary screen using the parental adenocarcinoma cell KB-3-1 | hit rate 1.4% among 400,000 | AID 1347075, 2019 | KB-3-1 viability, CellTiter-Glo ATP luminescence, 72 h | Potency, µM (series often up to 46.1 µM), actives largely listed as cytotoxic; also: potency is read from the fitted curve at half-maximal effect; % is scaled to controls: 0 for no effect and ±100 for the full control effect; nearly all actives have a fitted effect of over 60% in size
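Cytotoxicity measured as CellTiter-Glo luminescence after 72 h at 37 C. Compound titrations were pinned onto drug-naive KB-3-1 parental adenocarcinoma cells grown in DMEM with 10% FBS, and normalized data fitted to concentration-response curves.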
KB-V1 MDR tox – qHTS assay for MDR1-selective chemotherapeutics: Primary screen using the drug-selected MDR subline cells KB-V1. KB-V1 MDR cells viability, CellTiter-Glo, 72 h. Potency, µM (top dose mostly 46.1 µM), hits mostly cytotoxic. hit rate 3.4% among 400,000. AID 1347076, 2019; also: potency is read from the fitted curve at half-maximal effect; % is scaled to controls: 0 for no effect and ±100 for the full control effect; nearly all actives have a fitted effect of over 60% in size
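KB-V1, DMEM (no phenol red) + 10% FBS; cpd pin-transferred, titration series; 72 h, 37 degrees C; CellTiter-Glo, luminescence. Data normalized, curve-fit.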
MCF10A rereplic – A quantitative high throughput screen for small molecules that induce DNA re-replication in MCF 10a normal breast cells; hit rate 2.9% among 350,000; MCF 10A DNA re-replication, Hoechst nuclear intensity, 48 h; Potency, µM (series often up to 46.1 µM), for inactives: at the top dose activity, positive = re-replication, actives largely listed as activators; also: potency is read from the fitted curve at half-maximal effect; % of control where 0% means no effect; nearly all actives have a fitted effect of over 50% in size
Active calls of the source: *; i = inactive; ? = inconclusive; . = no result shown; [ ] = dose if it differs, or a comment. Unless noted, calls follow the shape of the dose curve; as a rule, active = well fitted curve in the direction sought with a large enough effect; inconclusive = small, poorly fitted or top-dose-only effect, or another doubt; inactive = no such curve, though single readings can be large; an effect the other way counts as inactive or inconclusive.

SMILES | SW480 rereplic | IL1B secr inh | KB-3-1 tox | KB-V1 MDR tox | MCF10A rereplic
Oc1ccc(-c2csc(-c3cccnc3)n2)c(O)c1 | ? | ? | 5.8µM* | ? | ?
CCN(CC)S(=O)(=O)c1ccc(O)c(NC(=O)c2cc(-c3cc(OC)c(OC)c(OC)c3)nc3ccccc23)c1 | ? | -22.4 | i | i | 18.4µM*
CCc1cc2c(=O)c(-c3cnn(-c4ccccc4)c3)c(C(F)(F)F)oc2c(CN(C)C)c1O | -7.4% | 13.0 | i | 1.84µM* | -6.2%
CCN(CC)c1cc2c(cc1F)c(=O)c(S(=O)(=O)c1ccc(OC)cc1)cn2Cc1ccccc1 | . | . | i | i | .
COc1ccccc1OCCNC1CCCC1 | -2.2% | -1.0 | i | i | 0.2%
CCN1/C(=C/C=C/c2sc3ccccc3[n+]2CC)Sc2ccccc21 | -7.9% | -104.8* | 16.4µM* | ? | -6.0%
CC1=C(C(=O)Nc2ccccc2C)C(c2cccnc2)n2nc(SCc3ccccc3F)nc2N1 (stereo unspecified) | . | . | i | i | .
O=C(CSc1nc(-c2ccccc2)cc(C(F)(F)F)n1)NCc1ccco1 | 0.5% | 3.4 | ? | ? | ?
CC12CCC(C(=O)N(NC(=O)c3cc(Cl)ccc3O)C1=O)C2(C)C (stereo unspecified) | 2.4% | 15.6 | i | i | -21.9%
Nc1ccc(Br)cc1C(NCC(=O)O)c1ccccc1 (stereo unspecified) | 6.51µM* | 12.4 | i | i | -2.1%
O=C(O)CSc1nc(-c2ccccc2)nc2c1oc1ccccc12 | -5.2% | 46.1 | i | i | -0.2%
CCC(OC(=O)c1ccco1)C(=O)NCc1ccc2c(c1)OCO2 (stereo unspecified) | -1.1% | -5.8 | i | ? | 34.8%
O=C(O)CCCn1c(O)c(C=C2N=c3ccccc3=N2)sc1=S | 6.3% | 37.5 | i | i | ?
CCOc1cccc(OCCOCCOc2ccccc2C(C)=O)c1 | -1.0% | 8.9 | i | 14.6µM* | 1.4%
C1=C(c2ccccc2)Nc2ccccc2N=C1c1ccccc1 | 21.2% | i | i | ? | ?
FC(F)(F)c1nc(-c2ccncc2)ncc1-c1nnnn1-c1ccccc1 | -8.7% | 22.3 | i | 20.6µM* | 1.6%
O=C(/C=C/c1ccc2c(c1)OCCO2)N1CCN(c2ccc(F)cc2)CC1 | -17.4% | 38.4 | i | i | -2.1%
Cc1cc(Cl)cc(C)c1OCCOCCNCc1ccccc1 | 15.7% | ? | i | ? | 14.2%
Cc1[nH]c2ccccc2c1C(=O)C(=O)NCCc1ccc(S(N)(=O)=O)cc1 | -3.9% | -4.4 | i | i | 15.5%
COc1ccc2nc(SCC(=O)NC3CCCC3)c(C)cc2c1 | ? | 65.4 | 7.31µM* | ? | 8.2µM*
COc1cccc(OC)c1C(=O)N1CCNCC1 | -3.1% | 11.8 | i | ? | 2.7%
COC(=O)/C=C1\S/C(=N\N=C\CC(=O)OC)NC1=O | ? | 4.3 | i | i | -2.8%
CNc1ccc(Br)cc(C(=O)/C=C/c2cccc(Cl)c2Cl)c1=O | 4.0% | -55.6* | 16.4µM* | ? | 16.4µM*
O=[N+]([O-])c1ccc(O)c(N=Cc2sc3ccccc3c2O)c1 | ? | 39.4 | 16.4µM* | 4.11µM* | -33.3%
CCCn1c(SCC(=O)Nc2ccc(S(=O)(=O)N(C)C)cc2)n[nH]c1=O | -1.8% | 23.3 | i | i | -2.1%
SMILES | SW480 rereplic | IL1B secr inh | KB-3-1 tox | KB-V1 MDR tox | MCF10A rereplic
Cc1c(CCOC(=O)c2ccc(Cl)cc2Cl)sc[n+]1CC(=O)c1ccccc1 | 3.5% | -18.9 | i | i | 0.6%
CCOC(=O)c1[nH]c(C)c(C(=O)NCc2ccc(F)cc2)c1C | . | . | i | i | .
CN(C(=O)CSc1nc2c(c(=O)[nH]1)CCCC2)C1CCCCC1 | -0.7% | 31.7 | i | 16.4µM* | ?
CC1CCN(C(=O)CCC(=O)Nc2nnc(C(F)(F)F)s2)CC1 | -0.9% | 32.9 | i | ? | -1.2%
O=C1c2ccccc2NC(c2ccc(-c3ccc(F)cc3)o2)N1O (stereo unspecified) | ? | . | ? | i | ?
CC(C)c1ccc(C(O)Cc2nc3ccccc3n2C)cc1 (stereo unspecified) | 7.4% | 19.7 | i | ? | 0.0%
c1ccc(CNc2ncnc3c2cnn3-c2ccccc2)cc1 | 13µM* | 40.7 | 5.17µM* | 2.59µM* | 9.2µM*
CN(C(=O)C(Cl)Cl)C1CC2C=CC1C2 (stereo unspecified) | -4.3% | -1.9 | ? | i | -2.3%
COc1cccc(CNC(C)(C)CO)c1OCc1ccc(Cl)cc1 | -5.4% | -57.1* | i | i | -2.1%
CCN1CCc2nc3sc(C(=O)Nc4cccc(Cl)c4C)c(N)c3cc2C1 | . | . | 16.4µM* | 6.51µM* | .
Nc1nc(NCCO)nc(NC2CCCCC2)c1[N+](=O)[O-] | ? | ? | i | i | 25.9µM*
CCc1cc2ccc(OC)cc2nc1SCC(=O)Nc1cc(C)on1 | 6.7% | 16.3 | i | i | 13µM*
Cc1cc(N(C)C)cc(C)c1C=O | . | . | i | i | .
CCC(C)NC(=O)CSc1nc2ccsc2c(=O)n1-c1ccc(OC)cc1 (stereo unspecified) | -1.2% | 3.7 | i | i | -4.5%
Cc1oc(-c2ccccc2)cc1C(=O)Nc1cccc(C(=O)O)c1 | -8.9% | 25.2 | i | i | ?
Cc1ccc(C)c(-c2cc(C(=O)Nc3sc(C)c(C)c3C(N)=O)c3ccccc3n2)c1 | 22.1% | ? | ? | 4.11µM* | ?
